The source made the active and inactive calls.
Tests used:
[1] = test system: Plasmodium falciparum Sir2 (PF13_0152, Sir2A); assay: pfSir2 binders on small-molecule microarrays, primary screen, biochemical, small-molecule microarray, 635 nm fluorescence (AID 1098); conditions: small-molecule microarray binding, fluorescence 635 nm; higher = more signal;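 note: score merges spot fluorescence intensity with its signal-to-noise ratio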
[2] = small-molecule microarray binders of probe aDKK1, primary screen, biochemical, biotinylated probe, 635/667 nm fluorescence (AID 1099); conditions: higher = more signal;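 note: score merges 667nm spot fluorescence with signal to noise across triplicate slides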
[3] = small-molecule microarray binders of probe aCHRDL2, primary screen, biochemical, biotinylated probe, 635/667 nm fluorescence (AID 1100); conditions: higher = more signal
[4] = splicing luciferase reporter signal modulators, primary screen, spliceosome inhibition project, cell-based, HEK293, splice +/- reporter (AID 1101); conditions: luminescence, 24 h, higher = more signal, called active from +8 up or from −8 down;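 note: HEK293 cells carrying a splicing-competent luciferase reporter gene; test concentration not given here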
[5] = target: Fibroblast growth factor 10 (Homo sapiens) (UniProt O15520); assay: FGF10 binders on small-molecule microarrays, primary screen, biochemical, small-molecule microarray, 635 nm fluorescence (AID 1102); conditions: FGF10 binding, fluorescence 635 nm, higher = more signal
Chain of Fibroblast growth factor 10 (Homo sapiens) (O15520 whole entry, looked up): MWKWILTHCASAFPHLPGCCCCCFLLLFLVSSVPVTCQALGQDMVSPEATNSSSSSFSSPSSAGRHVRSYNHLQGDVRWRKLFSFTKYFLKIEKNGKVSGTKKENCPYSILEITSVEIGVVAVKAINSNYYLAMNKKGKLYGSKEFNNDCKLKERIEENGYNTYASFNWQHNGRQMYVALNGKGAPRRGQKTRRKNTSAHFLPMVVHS

[6] = test system: glycogen synthase kinase-3 (GSK3A per assay name; protocol says GSK3B); assay: GSK3 binders on small-molecule microarrays, primary screen, biochemical, small-molecule microarray, 635 nm fluorescence, GSK3A (AID 1103); conditions: small-molecule microarray binding, fluorescence 635 nm; higher = more signal; note: the record names both GSK3A and GSK3B
[7] = target: Epidermal growth factor receptor (Homo sapiens) (UniProt P00533); assay: EGFR binders on small-molecule microarrays, primary screen, biochemical, small-molecule microarray, 635 nm fluorescence (AID 1104); conditions: EGFR binding, higher = more signal;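 note: score merges 667 nm emission intensity with spot signal to noise over triplicate slides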
Chain of Epidermal growth factor receptor (Homo sapiens) (P00533 whole entry, looked up): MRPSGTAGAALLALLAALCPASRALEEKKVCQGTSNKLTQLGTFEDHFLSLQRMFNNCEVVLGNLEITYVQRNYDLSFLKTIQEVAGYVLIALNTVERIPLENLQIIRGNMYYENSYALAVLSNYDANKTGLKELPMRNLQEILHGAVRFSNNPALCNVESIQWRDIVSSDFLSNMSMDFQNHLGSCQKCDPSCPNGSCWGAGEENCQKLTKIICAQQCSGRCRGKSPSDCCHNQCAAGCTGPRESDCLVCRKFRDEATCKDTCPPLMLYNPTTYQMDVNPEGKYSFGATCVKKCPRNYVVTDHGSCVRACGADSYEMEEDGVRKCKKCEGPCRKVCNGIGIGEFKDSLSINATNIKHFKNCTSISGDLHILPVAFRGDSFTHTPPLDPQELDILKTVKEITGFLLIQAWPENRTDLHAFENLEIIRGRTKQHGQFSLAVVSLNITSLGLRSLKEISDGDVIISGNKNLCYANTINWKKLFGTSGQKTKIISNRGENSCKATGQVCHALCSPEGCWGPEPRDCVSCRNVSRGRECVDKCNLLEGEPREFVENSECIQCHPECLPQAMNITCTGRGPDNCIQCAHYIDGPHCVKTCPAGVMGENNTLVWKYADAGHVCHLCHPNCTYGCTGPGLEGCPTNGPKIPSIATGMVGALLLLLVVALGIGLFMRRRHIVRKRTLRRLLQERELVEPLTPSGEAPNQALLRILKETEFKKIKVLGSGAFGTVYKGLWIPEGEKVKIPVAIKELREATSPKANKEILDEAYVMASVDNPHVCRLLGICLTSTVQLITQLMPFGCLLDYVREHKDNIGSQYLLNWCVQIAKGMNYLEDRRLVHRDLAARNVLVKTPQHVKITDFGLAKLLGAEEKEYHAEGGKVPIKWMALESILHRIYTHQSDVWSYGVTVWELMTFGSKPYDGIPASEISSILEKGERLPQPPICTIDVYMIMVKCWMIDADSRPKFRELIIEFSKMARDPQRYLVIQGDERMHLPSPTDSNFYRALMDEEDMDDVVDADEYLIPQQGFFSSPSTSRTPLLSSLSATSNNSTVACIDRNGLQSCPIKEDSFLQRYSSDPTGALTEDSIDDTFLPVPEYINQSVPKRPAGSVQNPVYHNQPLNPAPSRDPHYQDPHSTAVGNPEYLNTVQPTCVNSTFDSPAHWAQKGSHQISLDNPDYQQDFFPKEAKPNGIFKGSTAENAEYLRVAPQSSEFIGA

[8] = target: Follistatin-related protein 3 (Homo sapiens) (UniProt O95633); assay: FSTL3 binders on small-molecule microarrays, primary screen, biochemical, small-molecule microarray, 635 nm fluorescence (AID 1105); conditions: FSTL3 binding, higher = more signal;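 note: score merges emission near 667 nm and signal to noise per printed spot across three slides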
Chain of Follistatin-related protein 3 (Homo sapiens) (O95633 whole entry, looked up): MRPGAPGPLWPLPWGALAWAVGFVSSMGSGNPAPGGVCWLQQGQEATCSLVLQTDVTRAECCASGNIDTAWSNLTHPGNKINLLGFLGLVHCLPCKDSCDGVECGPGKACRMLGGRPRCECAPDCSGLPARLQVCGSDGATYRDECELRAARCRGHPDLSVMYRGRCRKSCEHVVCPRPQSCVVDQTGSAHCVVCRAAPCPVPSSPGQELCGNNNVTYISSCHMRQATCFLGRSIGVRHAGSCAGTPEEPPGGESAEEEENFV

[9] = target: Dickkopf-related protein 1 (Homo sapiens) (UniProt O94907); assay: DKK1 binders on small-molecule microarrays, primary screen, biochemical, small-molecule microarray, 635 nm fluorescence scan (AID 1106); conditions: DKK1 binding, higher = more signal;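 note: score merges emission near 667 nm with signal to noise over three replicate slides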
Chain of Dickkopf-related protein 1 (Homo sapiens) (O94907 whole entry, looked up): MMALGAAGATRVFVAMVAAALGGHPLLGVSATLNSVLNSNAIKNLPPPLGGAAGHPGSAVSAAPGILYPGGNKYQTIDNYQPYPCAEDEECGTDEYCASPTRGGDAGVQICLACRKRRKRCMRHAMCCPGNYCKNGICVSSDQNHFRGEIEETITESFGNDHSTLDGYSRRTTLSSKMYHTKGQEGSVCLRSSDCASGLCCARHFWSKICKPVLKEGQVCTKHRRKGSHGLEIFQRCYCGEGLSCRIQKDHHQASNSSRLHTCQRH

[10] = test system: Inhibin beta A chain (activin A); assay: INHBA (activin A) binders on microarrays, primary screen, biochemical, small-molecule microarray, 635 nm fluorescence scan (AID 1107); conditions: small-molecule microarray binding, higher = more signal;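 note: mouse activin A protein probed at 4.33 µg/mL on printed slides; score merges bound-protein fluorescence near 667 nm with spot signal-to-noise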
[11] = test system: Human papillomavirus type 1a protein E7 (residues 44-93); assay: HPV1a E7 fragment binders on microarrays, primary screen, biochemical, small-molecule microarray, residues 44-93, 635 nm fluorescence (AID 1108); conditions: small-molecule microarray binding, fluorescence 635 nm; higher = more signal;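 note: E7 fragment applied at 1 µg/mL in TBST for 1 h at 4 C; score combines spot fluorescence with its signal to noise ratio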
[12] = modulators of HCV replicon luciferase signal, primary screen, HCV replication inhibitor project, Huh7 cells, luciferase reporter (AID 1109); conditions: 48 h, higher = more signal;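 note: huh7 hepatoma cells harbouring a luciferase neomycin HCV replicon reporter; luciferase luminescence as measure of HCV replicon replication; test concentration not given here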
[13] = target: Left-right determination factor 2 (Homo sapiens) (UniProt O00292); assay: LEFTY2 binders on small-molecule microarrays, primary screen, biochemical, small-molecule microarray, 635 nm fluorescence scan (AID 1110); conditions: LEFTY2 binding, higher = more signal
Chain of Left-right determination factor 2 (Homo sapiens) (O00292 whole entry, looked up): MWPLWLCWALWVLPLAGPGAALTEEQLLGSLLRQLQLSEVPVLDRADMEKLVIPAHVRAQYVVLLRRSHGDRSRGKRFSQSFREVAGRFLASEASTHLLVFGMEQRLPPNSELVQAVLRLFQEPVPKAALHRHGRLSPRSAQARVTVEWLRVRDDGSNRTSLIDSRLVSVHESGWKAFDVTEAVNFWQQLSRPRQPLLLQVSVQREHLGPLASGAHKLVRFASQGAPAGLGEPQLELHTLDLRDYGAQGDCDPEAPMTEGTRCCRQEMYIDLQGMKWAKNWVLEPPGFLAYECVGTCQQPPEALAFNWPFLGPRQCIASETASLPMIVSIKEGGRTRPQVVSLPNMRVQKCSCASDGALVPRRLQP

[14] = target: Calmodulin-1 (Homo sapiens) (UniProt P0DP23); assay: CALM1 binders on microarrays, EGTA buffer, profiling panel, biochemical, small-molecule microarray, Cy5-labelled CALM1 (AID 1111); conditions: Cy5-CALM1 binding fluorescence, higher = more signal;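 note: labelled calmodulin applied in Tris saline Tween buffer holding calcium plus EGTA and DTT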
[15] = target: Calmodulin-1 (Homo sapiens) (UniProt P0DP23); assay: calcium-bound CALM1 binders on microarrays, profiling panel, artefact control for SMM control-protein annotation, biochemical, small-molecule microarray, Cy5-labelled CALM1, plus calcium (AID 1112); conditions: Cy5-CALM1 binding fluorescence, higher = more signal;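 note: score merges spot fluorescence with signal to noise from triplicate slides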
[16] = small-molecule microarray binders of probe aWnt5a, primary screen, biochemical, biotinylated probe, 635/667 nm fluorescence (AID 1113); conditions: higher = more signal;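 note: score merges 667 nm fluorescence intensity with signal-to-noise per printed feature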
[17] = small-molecule microarray binders of probe aShh, primary screen, biochemical, biotinylated probe, 635/667 nm fluorescence (AID 1114); conditions: higher = more signal;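 note: probe is biotin-labelled aShh protein from a stem cell growth factor screen; measures binding of labelled protein to compounds printed on the slide; score merges feature fluorescence at 667 nm with signal-to-noise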
[18] = small-molecule microarray binders of probe aNog, primary screen, biochemical, biotinylated probe, 635/667 nm fluorescence (AID 1115); conditions: higher = more signal;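 note: probe is biotinylated aNog protein used at 0.15 µg/mL for 1 h at 4 C; z-score combines 667 nm fluorescence of each spot with its signal to noise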
[19] = target: Torsin-1A-interacting protein 1 (Homo sapiens) (UniProt Q5JTV8); assay: LAP1 binders from COS7 cell lysate, primary screen, small-molecule microarray, 635/667 nm fluorescence (AID 1116); conditions: COS7-hLAP1 lysate binding, 635 nm fluorescence, higher = more signal
Chain of Torsin-1A-interacting protein 1 (Homo sapiens) (Q5JTV8 whole entry, looked up): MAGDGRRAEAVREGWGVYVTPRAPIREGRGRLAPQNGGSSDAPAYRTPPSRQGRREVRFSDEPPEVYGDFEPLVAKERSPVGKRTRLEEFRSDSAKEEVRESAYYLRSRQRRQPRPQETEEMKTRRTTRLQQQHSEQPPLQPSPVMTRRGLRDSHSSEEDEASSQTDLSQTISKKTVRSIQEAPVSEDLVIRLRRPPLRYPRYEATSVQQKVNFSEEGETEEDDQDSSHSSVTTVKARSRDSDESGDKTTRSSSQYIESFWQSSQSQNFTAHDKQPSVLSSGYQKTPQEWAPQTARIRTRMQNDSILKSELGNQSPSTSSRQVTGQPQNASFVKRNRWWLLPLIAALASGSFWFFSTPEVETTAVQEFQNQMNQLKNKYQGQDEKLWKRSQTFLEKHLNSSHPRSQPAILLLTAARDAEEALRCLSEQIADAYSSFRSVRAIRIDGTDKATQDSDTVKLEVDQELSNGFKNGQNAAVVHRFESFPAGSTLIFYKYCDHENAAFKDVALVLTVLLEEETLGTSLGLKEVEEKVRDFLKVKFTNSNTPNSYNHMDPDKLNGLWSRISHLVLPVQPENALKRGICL

[20] = target: Alpha-bungarotoxin (Bungarus multicinctus) (UniProt P60615); assay: alpha-bungarotoxin binders on microarray, profiling panel, artefact control for SMM control protein annotation, biochemical, small-molecule microarray, Alexa647 label, 635/667 nm fluorescence (AID 1117); conditions: alpha-BTX-A647 binding fluorescence, higher = more signal
Chain of Alpha-bungarotoxin (Bungarus multicinctus) (P60615 whole entry, looked up): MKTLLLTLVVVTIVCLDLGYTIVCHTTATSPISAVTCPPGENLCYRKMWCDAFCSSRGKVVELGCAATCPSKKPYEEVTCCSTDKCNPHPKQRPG

| SMILES | composite z-score [1] | composite z-score [2] | composite z-score [3] | z-score [4] | composite z-score [5] | composite z-score [6] | composite z-score [7] | composite z-score [8] | composite z-score [9] | composite z-score [10] | composite z-score [11] | z-score [12] | composite z-score [13] | composite z-score [14] | composite z-score [15] | composite z-score [16] | composite z-score [17] | composite z-score [18] | composite z-score [19] | composite z-score [20] |
| --- | --- | --- | --- | --- | --- | --- | --- | --- | --- | --- | --- | --- | --- | --- | --- | --- | --- | --- | --- | --- |
| COCC#Cc1ccc([C@@H]2N[C@H](C(=O)O)CC[C@H]2C)cc1 | -0.331 | 0.159 | -0.0016 | -1.63 (inactive) | 0.129 | 0.223 | 0.362 | 0.246 | 0.302 | 0.784 | -0.216 | 0.958 | 0.794 | -0.292 | 0 | -0.224 | -0.117 | -0.186 | -0.416 | 0.0645 |
| CO[C@@H]1COC(=O)CC=C[C@H](C)[C@H](OC)COC(=O)[C@@H]2CCCN2C(=O)CC=C[C@H]1C | 0.811 | -0.48 | -1.38 | -0.127 (inactive) | 0.487 | 0.562 | 1.15 | 1.25 | 1.52 | 1.14 | -0.496 | -0.733 | 1.31 | -0.86 | -1.38 | -0.113 | 0.0328 | -0.195 | -0.041 | -0.324 |
| O=C1C[C@@H](O)[C@@H](O)[C@@H]2[C@@H]3C(=O)N(Cc4ccccc4)C(=O)[C@@H]3CC[C@H]12 | 0.465 | -0.0382 | -0.506 | -0.0414 (inactive) | 0.56 | 0.331 | 0.564 | 0.643 | 0.608 | 0.3 | -0.234 | -0.0156 | 0.804 | 0.0302 | -0.344 | -0.0869 | -0.138 | 0.0369 | 0.432 | 0.848 |
| CO[C@H]1COC(=O)CC=C[C@@H](C)COC(=O)[C@H]2CCCN2C(=O)CC=C[C@H]1C | 1.3 | -0.268 | -1.16 | -0.104 (inactive) | 0.756 | 1.01 | 1.29 | 1.45 | 1.9 | 1.32 | -0.858 | -0.0849 | 1.48 | -1.05 | -1.72 | -0.0721 | 0.684 | -0.542 | 1.03 | -1.25 |
| O=C1CCCC=C1C(O)COCc1ccccc1 (stereo not given) | 0.179 | -0.32 | -0.344 | -0.0937 (inactive) | -0.146 | -1.62 | -0.137 | -0.171 | -0.126 | 0.53 | -1.61 | -0.45 | -0.0061 | -0.0384 | -1.3 | 0.026 | -0.269 | -0.172 | 0.381 | 0.032 |
| O=C1C2=CC[C@H]3C(=O)N(c4ccc(F)cc4F)C(=O)[C@H]3[C@H]2[C@H](O)[C@@H]2O[C@H]12 | 0.305 | -0.378 | -0.778 | -0.35 (inactive) | 0.472 | 0.578 | 0.347 | 0.453 | 0.658 | -0.172 | 0.356 | -0.155 | 0.662 | -0.232 | -0.773 | -0.206 | -0.352 | -0.553 | 0.335 | 0.455 |

From PubChem BioAssay
